The sample as a whole holds a higher share of hits than the screen did.
Algae TAG accum – increases triacylglycerol in Chlamydomonas reinhardtii; Chlamydomonas reinhardtii TAG, Nile Red fluorescence, 72 h; calls only at 10 µM (by protocol); 44,000 tested, 0.84% active; AID 1159537; call rule not given here;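 note: hits raise Nile Red signal meaning more stored TAG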
* marks the source's active call; other numbers are inactive results; i = inactive; + = active, no number.

SMILES | Algae TAG accum
OC(COc1ccccc1Br)CN1CCCC1 (stereo not drawn) | i
COc1ccc(NC(C)=CC(=O)c2ccc(OC)cc2)cc1 | i
COc1ccc(NC(=O)c2ccc(N(Cc3ccc(Cl)cc3)S(C)(=O)=O)cc2)cc1 | i
Cc1ccc(N)cc1NC(=O)c1ccccc1 | i
Brc1ccccc1OCCCCN1CCCCC1 | i
c1ccc(CN2CCN(C3C4CC5CC(C4)CC3C5)CC2)cc1 (stereo not drawn) | i
Cc1ccc(C(=O)Nc2ccc3oc(-c4ccncc4)nc3c2)cc1C | +
C/C=C(\C)CN1CCN(C/C=C/c2ccccc2)CC1 | +
O=C(Nc1ccccc1C(=O)O)c1ccc2c(c1)C(=O)N(CC1CCCO1)C2=O (stereo not drawn) | i
COc1cc(C)c(C)cc1S(=O)(=O)NCCN1CCOCC1 | i
CN(C)c1ccc(NC(=O)C2COc3ccccc3O2)cc1 (stereo not drawn) | i
Cc1ccccc1C(=O)Nc1cccc(NC(=O)c2ccc(C)c([N+](=O)[O-])c2)c1 | i
COc1cccc(N2CCN(C3CCCC(C)C3)CC2)c1 (stereo not drawn) | +
CCc1cc2c(=O)c(-c3cnn(-c4ccccc4)c3)c(C)oc2c(CN(C)C)c1O | i
CCOc1c(Cl)cc(C(=O)Nc2cccc([N+](=O)[O-])c2)cc1Cl | +
CCOc1ccc(CN2CCC(C(=O)N(CCO)Cc3ccccc3)CC2)cc1 | i
CCOC(=O)N1CCN(c2nc(-c3cccc([N+](=O)[O-])c3)cs2)CC1 | i
CCc1ccc(C(=O)Cn2c(NCCCO)nc3ccccc32)cc1 | i
CCOc1cc(C(=O)Nc2cccc(C)c2C)cc(OCC)c1OCC | i
O=S(=O)(c1ccc(Cl)cc1)N1CCN(C2CCCC2)CC1 | i
Cc1cc(C)c(C(=O)Nc2nc3ccc([N+](=O)[O-])cc3s2)c(C)c1 | i
O=C(Nc1ccc(Cl)cc1F)c1ccc(C(=O)Nc2ccc(Cl)cc2F)cc1 | i
CN(C)c1ccc(-c2ncnn2-c2ccc([N+](=O)[O-])cc2)cc1 | i
CN1CCN(CCCOc2ccc(OCc3ccccc3)cc2)CC1 | i
COc1ccc(-c2noc(COc3ccc(Br)cc3C)n2)cc1OC | i
SMILES | Algae TAG accum
Cc1ccc(C(=O)c2ccc(N3CCN(C)CC3)c(F)c2)cc1C | +
COCCC(=O)NC12CC3CC(CC(C3)C1)C2 | i
Cc1ccc(NC(=O)C(=O)NCCc2ccc(Cl)cc2)cc1C | i
CC(C)(Oc1ccc(Cl)cc1)C(=O)N1CCN(c2cccc(Cl)c2)CC1 | i
CCOc1ccccc1C(=O)NCc1ccc(F)cc1 | i
Cc1cc(O)cc(C)c1NC(=O)c1cccc([N+](=O)[O-])c1 | i
CCCc1ccc(OCC(=O)Nc2cc([N+](=O)[O-])ccc2C)cc1 | i
CN(CC(O)COc1ccc(F)cc1)C1CCCCC1 (stereo not drawn) | +
CC1CCN(S(=O)(=O)c2ccc(NC(=O)c3cccc([N+](=O)[O-])c3)cc2)CC1 | +
Cc1c(Cl)cccc1NC(=O)C1CC(=O)N(c2ccc(F)cc2)C1 (stereo not drawn) | i
Cc1ccc(CN(C)C2CCN(C)CC2)s1 | +
Cc1ccc(C(=O)Nc2ccc(NC(=O)C(C)C)cc2)cc1C | i
COC(=O)N1CCN(c2ccccc2)CC1 | i
O=C(CSc1ncccn1)NC1CCCCC1 | i
O=C1c2ccccc2C(=O)N1CN1CCN(Cc2ccc3c(c2)OCO3)CC1 | i
O=[N+]([O-])c1ccc(N2CCN(Cc3ccccc3)CC2)nc1 | i
Cc1cc(=O)[nH]c(NCc2ccccc2)n1 | i
COc1ccc2cc(C=O)c(N3CCOCC3)nc2c1 | i
CCC(C)c1ccccc1OCCCCN1CCCC1 (stereo not drawn) | +
O=[N+]([O-])c1ccc(CN2CCN(C3CCN(Cc4ccccc4)CC3)CC2)cc1 | i
Cc1ccc(OCCCCN2CCOCC2)c(Br)c1 | i
COc1ccc(Cl)cc1NC(=O)C1C2C=CC(C2)C1C(=O)O (stereo not drawn) | i
CCCNC1=C(N(C(C)=O)c2cccc(F)c2)C(=O)c2ccccc2C1=O | i
COc1ccc(Cl)cc1NS(=O)(=O)c1cc(Cl)ccc1OC | i
COc1cccc(N2CCN(Cc3ccsc3)CC2)c1 | +
SMILES | Algae TAG accum
N#C/C(=C\c1ccc([N+](=O)[O-])cc1)c1nc(-c2ccc(F)cc2)cs1 | i
O=[N+]([O-])c1ccc(-c2noc(-c3cccc(Cl)c3)n2)cc1 | i
COc1ccc(/C=C/C(=O)c2ccc(NC(=O)c3ccco3)cc2)cc1OC | i
COc1ccc(C(=O)Nc2ccc3oc(-c4ccncc4)nc3c2)cc1[N+](=O)[O-] | i
N#CC(=C(O)c1ccc(I)cc1)c1nc2ccccc2s1 | i
C1=CC2CC1CC2CN1CCN(Cc2ccccn2)CC1 (stereo not drawn) | i
CCCOc1ccc(C(=O)Nc2ccc(Br)cc2C)cc1 | i
Brc1cccc(CN2CCC(N3CCCCCC3)CC2)c1 | i
COCCNS(=O)(=O)c1cc(Cl)ccc1OC | +
O=C(Nc1ccc(F)c(F)c1)c1ccc2c(c1)OCO2 | i
CCC(C)c1ccccc1OCCCN1CCOCC1 (stereo not drawn) | +
CC1(C)Oc2ccc(NC(=O)c3ccc(C(=O)c4ccccc4)cc3)cc2O1 | +
Cc1[nH]nc2c1C1(CCCCC1)C(C#N)=C(N)O2 | i
CC(=O)NS(=O)(=O)c1ccc(NC(=O)COc2ccc(Br)c(C)c2)cc1 | i
CCN1CCC(N2CCN(c3ccccc3)CC2)CC1 | i
COc1cc(CN2CCN(Cc3ccc4c(c3)OCO4)CC2)cc(Br)c1O | i
Cc1sc(NC(=O)c2ccccc2[N+](=O)[O-])c(C(N)=O)c1C | i
Cc1ccc(NC(=O)c2ccccc2[N+](=O)[O-])cc1F | i
Cc1cc(NCc2ccccc2)nc(N2CCOCC2)n1 | +
COc1ccccc1N1CCN(C(=O)Nc2ccccc2Cl)CC1 | i
CCN(CC)CC#CC(O)c1ccccc1 (stereo not drawn) | i
OC(COc1ccccc1Br)CN(C1CCCCC1)C1CCCCC1 (stereo not drawn) | i
CC(=O)Nc1ccc(S(=O)(=O)Nc2cc([N+](=O)[O-])ccc2C)cc1 | +
Cc1cccc(C(=O)Nc2ccc(Cl)cc2)c1 | i
COc1ccccc1CC(=O)NC12CC3CC(CC(C3)C1)C2 | i
SMILES | Algae TAG accum
Fc1ccccc1CSc1nnc(-c2ccncc2)n1-c1ccccc1 | i
COc1cc(C)c(CN2CCCN(C)CC2)cc1C | +
O=C(Nc1ncccn1)c1ccc([N+](=O)[O-])cc1 | i
Cc1cc(Cl)ccc1NS(=O)(=O)c1cccc([N+](=O)[O-])c1 | i
COc1cc([N+](=O)[O-])c(C)cc1NS(=O)(=O)c1ccc(C)cc1 | i
Cc1oc(C(=O)O)cc1CN1CCCCC1 | i
Cn1c(=O)c2c(ncn2Cc2ccc([N+](=O)[O-])cc2)n(C)c1=O | i
CN1CCN(NC(=O)c2ccc(Cl)cc2[N+](=O)[O-])CC1 | i
O=C(CN1CCCCCC1)Nc1cccc2c1OCO2 | i
Cc1ccc(OCC(O)CN2CCCCC2)c(C)c1 (stereo not drawn) | i
O=C(c1ccc(Br)cc1)N1CCN(c2ccc([N+](=O)[O-])cc2F)CC1 | i

Source: PubChem BioAssay
